CF NFkB block: cystic fibrosis NF-kB activation inhibition; KKLEB NF-kB-GFP reporter, PAF-induced, GFP fluorescence overnight; inhibition, % at 5 µM; 360,000 compounds, 0.86% hits; AID 588850;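 active = at least 50% inhibition at 5 µM, scaled per plate between neutral and stimulator controls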;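 also: PAF is a Pseudomonas aeruginosa culture filtrate used as stimulus; plate controls were PAF-stimulated DMSO wells for no effect and unstimulated DMSO wells for full effect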
KKLEB tox: CF airway cell cytotoxicity counter-screen; KKLEB CF airway cells viability, ATPlite luminescence, overnight; stronger effect = lower value; cells stimulated with P. aeruginosa culture filtrate; activity change (cytotoxicity), % at 5 µM; 360,000 compounds, 0.36% hits;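 active = corrected activity change at or below -50% at 5 µM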
MITF TRPM1 inh: reduces MITF-dependent TRPM1 promoter luciferase signal | SK-MEL-5 TRPM1 promoter luciferase, 24 h | inhibition, % at 12.5 µM | 330,000 compounds, 0.83% hits | AID 488899;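 active = mean inhibition across replicates of 60% or more, whatever share of single replicates reaches that level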
HIF-2a inh: HIF-2a inhibition | 786-0 RCC cells HIF-2a reporter, luciferase luminescence, overnight | inhibition, % at 18.8 µM | 360,000 compounds, 0.72% hits;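 active = inhibition of the luminescence signal of 40% or more relative to plate controls, in a single-dose primary screen at 18.75 µM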
Peg3 prom inh: reduces Peg3 promoter-driven luciferase expression in HeLa. HeLa PEG-Prom luciferase reporter, luminescence, overnight. inhibition, % at 20 µM. 360,000 compounds, 1.7% hits;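 active = inhibition of at least 50% at 20 µM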
EBV LMP1 NFkB: reduces LMP1-driven NF-kappaB luciferase signal; LMP1-induced NF-kappaB luciferase reporter cells, luminescence; inhibition, % at 12.5 µM; 350,000 compounds, 0.69% hits; AID 504558; in the data active = inhibition above about 41%;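 also: 0% = neutral control wells and 100% = reference inhibitor control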
Active calls of the source: *; . = no result shown. An excerpt weighted towards active compounds, which were near 3% of everything screened.

SMILES | CF NFkB block | KKLEB tox | MITF TRPM1 inh | HIF-2a inh | Peg3 prom inh | EBV LMP1 NFkB
NC(Cc1ccc(Cl)cc1)c1csc(NC(=O)Nc2ccccc2)n1 (stereo not drawn) | 33.0 | -27.5 | . | -19.4 | 100.8* | .
CC(=O)OC[C@]1(OC(C)=O)C[C@@]23CC[C@H]4[C@@](C)(CCC[C@@]4(C)C(=O)O)[C@@H]2CC[C@@H]1C3 | -21.8 | 3.9 | 0.1 | 7.3 | -3.6 | -0.3
Cc1ccc(S(=O)(=O)Nc2ccccc2N=Cc2ccc([N+](=O)[O-])cc2[N+](=O)[O-])cc1 | 14.6 | -1.8 | 2.1 | -46.2 | -23.7 | 0.6
COc1ccc2nc(N=Nc3ccc(N(C)C)cc3)sc2c1 | 6.8 | -74.2* | 22.5 | -138.0 | 24.8 | 20.1
CCCSc1nc(C)c2cc(C)cc(C)c2n1 | -1.5 | -0.2 | -0.9 | 8.6 | -9.3 | -2.4
CN1CCN(Cc2nc3ccccc3c(=O)n2Cc2nc(-c3ccccc3F)cs2)CC1 | 7.7 | -14.0 | 27.2 | -89.0 | -45.9 | 4.3
CCC1CCCCN1S(=O)(=O)c1ccc(NC(=O)C2CC(=O)N(C(C)(C)C)C2)cc1 (stereo not drawn) | -21.3 | 20.2 | -45.3 | -195.6 | -188.2 | 0.5
O=C1Nc2cc(C(=O)NCCN3CCCCCC3)ccc2S/C1=C/c1ccccc1F | 4.3 | -9.1 | . | -10.7 | 99.2* | -138.2
C[C@@H]1CCCCO[C@@H](CN(C)Cc2ccncc2)[C@@H](C)CN([C@H](C)CO)C(=O)c2cc(NC(=O)c3ccccc3)ccc2O1 | -21.8 | 11.3 | . | 3.7 | 6.5 | -1.4
O=S(=O)(Nc1nc2ccccc2nc1Nc1cccc(S(=O)(=O)N2CCCCC2)c1)c1ccccc1 | 64.7* | -61.3* | 16.8 | 22.6 | 68.8* | 3.8
COc1ccc(Cc2[nH]n3c(=O)cc(C(C)C)nc3c2-c2ccccc2)cc1 | 9.1 | -5.9 | 22.8 | 21.7 | 52.2* | 21.6
NC(Cc1ccc(C(F)(F)F)cc1)c1csc(NC(=O)Nc2ccccc2)n1 (stereo not drawn) | 6.1 | -8.9 | . | 7.2 | 93.7* | .
CN(C)CCCN1C(=O)c2cccc3c([N+](=O)[O-])ccc(c23)C1=O | 0.1 | 4.1 | 55.3 | 19.7 | 90.5* | 13.7
COc1ccc(NC(=O)O[C@@H](C)[C@@H]2CN3CCc4c([nH]c5ccc(-c6ccc(OC)cc6)cc45)[C@@H]3C[C@@H]2N(C)C(=O)Nc2ccc(OC)cc2)cc1 | 14.2 | -1.9 | . | -15.2 | 10.4 | -6.6
CCCCNC(=O)C1(N2C(=O)c3ccccc3C2=O)CCCC1 | 8.3 | 4.3 | . | 0.7 | 1.1 | .
O=C(NC1CCCCC1)C(c1ccncc1)N(Cc1ccccc1)C(=O)c1ccc(-c2ccccc2)[nH]1 (stereo not drawn) | 37.8 | -50.2* | 21.2 | -32.2 | 13.5 | -0.7
CCCCCCN1C[C@@H](O)[C@H](n2cc(COC(=O)c3ccccc3)nn2)C[C@@H]1c1ccccc1 | 12.6 | -12.7 | . | 10.9 | 3.7 | 4.2
Cc1ccc2nc(C3CCCCC3)c(Cc3ccccc3)n2c1 | 3.4 | 6.4 | . | -46.1 | 9.3 | .
C[C@H]1CN([C@@H](C)CO)S(=O)(=O)c2ccc(Br)cc2O[C@@H]1CN(C)Cc1cccc(F)c1 | -9.3 | -2.3 | . | 16.5 | 55.5* | -15.4
COc1ccc(C(C)(O)c2nc(-c3cccc(NC(C)=O)c3)cs2)cc1 (stereo not drawn) | 10.5 | -3.4 | . | 3.5 | 3.4 | .
Cc1ccn2c(c1)nc(=S)n2C(=O)c1ccccc1 | -10.4 | -51.2* | 41.4 | 47.9* | -9.6 | 49.4*
COc1ccc2nc3cc(Cl)ccc3c(Nc3cc(CN4CCCC4)c(O)c(CN4CCCC4)c3)c2n1 | 29.6 | 3.4 | . | 13.8 | 96.6* | .
C[C@H](CO)N1C[C@H](C)[C@H](CN(C)S(=O)(=O)c2cn(C)cn2)Oc2ccc(NC(=O)Nc3ccc(C(F)(F)F)cc3)cc2CC1=O | 32.4 | -20.3 | 23.9 | 6.3 | -15.1 | -6.5
CC1=C(C(=O)N(C)C)CC(CC(=O)NCCCCc2ccccc2)C(=O)N1Cc1ccc(C(C)(C)C)cc1 (stereo not drawn) | -16.7 | 15.2 | . | -7.9 | 17.4 | -2.9
CC(C)NC1=C(Cl)C(=O)c2ccccc2C1=O | 50.1* | -22.2 | 79.8* | -53.5 | -36.0 | -17.2
O=C(Nc1ccccc1)c1nc[nH]c1C(=O)NCCNC(=O)c1[nH]cnc1C(=O)Nc1ccccc1 | 66.5* | -10.7 | 13.8 | -5.0 | 40.6 | 12.8
O=C1c2ccccc2C(=O)N1CCc1ccccn1 | 12.9 | 9.4 | 3.3 | -40.2 | 2.6 | 8.3
C=CCN1C(=O)/C(=C\c2cc(Br)c(OCc3ccccn3)c(OC)c2)SC1=S | 50.4* | -38.8 | -5.5 | 13.9 | 3.2 | 16.4
Cc1nc2ccc(S(=O)(=O)CCC(=O)NCCc3ccccc3)cc2s1 | 5.6 | 2.7 | . | 7.8 | 4.3 | .
